# High-throughput results as filed in PubChem BioAssay.
# The full list was thinned out, with hits kept by preference.
# ID4 binder: binders of human ID4 protein, primary screen, biochemical, small molecule microarray, single point. calls only. 31,000 tested, 1.2% active. Flag-ID4 binding, fluorescence F/B. DNA-binding protein inhibitor ID-4 (Homo sapiens), P47928; call rule not given here;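 also: a binder raises fluorescence above local background on the spot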
# Target sequence (P47928 whole entry, looked up): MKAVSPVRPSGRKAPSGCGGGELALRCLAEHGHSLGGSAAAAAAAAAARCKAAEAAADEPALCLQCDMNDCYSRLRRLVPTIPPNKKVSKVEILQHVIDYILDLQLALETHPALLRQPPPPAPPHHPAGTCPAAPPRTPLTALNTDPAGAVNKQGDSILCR
# * = called active by the depositor; i = inactive; + = active, no number.
SMILES,ID4 binder
c1ccc2[nH]c(SCCCN3CCCCC3)nc2c1,+
C[C@@H]1CN([C@H](C)CO)C(=O)c2cc(/C=C/c3ccccc3)cnc2O[C@H]1CN(C)C(=O)c1ccc(F)cc1,i
COc1cc(NC(=O)COc2ccc(Br)cc2)ccc1NC(=O)c1ccco1,i
O=[N+]([O-])c1ccccc1CN1CCN(CCO)CC1,+
O=C(O)c1cccc(CSc2nnc(-c3ccco3)o2)c1,+
CCN1CCN(c2oc(COc3ccccc3C)nc2C#N)CC1,i
CNC[C@@H]1Oc2ccc(NS(=O)(=O)c3ccccc3)cc2C(=O)N([C@@H](C)CO)C[C@H]1C,+
COc1ccc(NC(=O)Cn2nnc(-c3ccccc3Cl)n2)cc1Cl,i
O=C(CN1C(=O)c2ccccc2S1(=O)=O)Nc1ccccc1C(=O)N1CCCC1,i
Cc1ccc(C(=O)NC(=O)CSc2nnnn2-c2ccccc2)cc1,i
COc1ccc(-c2csc3ncn(CC(N)=O)c(=O)c23)cc1OC,i
O=C1NCC(=O)N2[C@@H]1C[C@@H](C(=O)NCc1ccc(F)cc1)[C@H]2c1cccc(OCCO)c1,+
CCOC(=O)c1c(NC(=O)c2ccc(C)c(S(=O)(=O)N3CCOCC3)c2)sc(C)c1C,i
CNC[C@H]1Oc2ccc(NS(C)(=O)=O)cc2CC(=O)N([C@H](C)CO)C[C@H]1C,i
Cc1ccc(OCC(=O)Nc2ccc3oc(-c4cccnc4)nc3c2)c(C)c1,i
COc1ccccc1NC(=O)CSc1nnc(-c2ccccc2)n1-c1cccc(C)c1,i
C[C@@H]1CN([C@@H](C)CO)C(=O)c2cc(-c3cccnc3)cnc2O[C@@H]1CN(C)C,i
COc1ccc(C)cc1NC(=O)CN(c1ccc(I)cc1)S(C)(=O)=O,i
COC(=O)c1ccc(NC(=O)C2CCCCC2C(=O)O)cc1 (stereo unspecified),i
C[C@@H]1CCCCO[C@@H](CN(C)C(=O)c2ccncc2)[C@@H](C)CN([C@@H](C)CO)C(=O)c2cc(NS(=O)(=O)c3ccccc3)ccc2O1,i
O=C(NCc1ccc(F)cc1)[C@H]1C[C@H]2C(=O)NCC(=O)N2[C@H]1c1cccc(OCCO)c1,i
COc1ccccc1NC(=O)CSc1n[nH]c(-c2ccncc2)n1,i
C[C@H](CCC(=O)O)[C@H]1CCC2C3C(=O)CC4CC(=O)CC[C@]4(C)C3CC(=O)[C@@]21C (stereo partly specified),+
Cc1cc(NC(=O)CN(c2c(C)cccc2C)S(C)(=O)=O)ccc1Br,i
CCCC1=C(C(=O)OCC)C(c2cccnc2)n2ncnc2N1 (stereo unspecified),i
SMILES,ID4 binder
CS(=O)(=O)Nc1ccc(S(=O)(=O)NCC2CCCO2)cc1 (stereo unspecified),i
Cc1ccc(-c2noc(CSc3nnc(-c4cccs4)n3-c3ccccc3)n2)cc1,i
C=CCOC(=O)[C@@H]1[C@H]2C(=O)O[C@H](c3ccccc3)[C@H](c3ccccc3)N2[C@H](c2ccc(OCCOC(=O)[C@@H]3C[C@@H]4C(=O)N[C@@H](Cc5ccccc5)C(=O)N4[C@@H]3c3cccc(OCCO)c3)cc2)[C@@]12C(=O)Nc1ccc(I)cc12,i
CCn1c(SCC(=O)Nc2ccc([N+](=O)[O-])cc2C)nnc1-c1ccc(Cl)cc1,i
Cc1ccc(-c2nn(C)c(=O)c3ccccc23)cc1CNC(=O)CN1CCOCC1,i
COc1ccc(Cl)cc1N(CC(=O)Nc1cc(Cl)ccc1C)S(C)(=O)=O,i
COC(=O)c1ccc(NC(=O)CSc2nc3ccccc3c(=O)n2-c2ccc(C)cc2)cc1,i
CCNC(=O)c1c(NC(=O)COc2cccc3ccccc23)sc2c1CCCC2,i
Cc1cccc(C)c1Nc1c(CN2C(=O)c3ccccc3C2=O)nc2ccc(Br)cn12,i
O=C(NCc1ccco1)C1OCCc2ccccc21 (stereo unspecified),i
O=C(NCc1ccc(F)cc1)[C@@H]1C[C@@H]2C(=O)N3CCC[C@H]3C(=O)N2[C@@H]1c1cccc(OCCO)c1,i
C[C@H](CO)N1C[C@H](C)[C@H](CN(C)C(=O)NC2CCCC2)Oc2ncc(/C=C/c3ccccc3)cc2C1=O,i
COc1ccc(N(CC(=O)Nc2cccc([N+](=O)[O-])c2C)S(C)(=O)=O)cc1Cl,i
C[C@H](CO)N1C[C@H](C)[C@H](CN(C)C(=O)Nc2ccccc2)OCCCC[C@H](C)Oc2ccc(NC(=O)Nc3ccccc3)cc2C1=O,i
COC(=O)CCCCCCC(=O)Nc1ccc(C2OC(CSc3nc4ccccc4s3)CC(c3ccccc3)O2)cc1 (stereo unspecified),i
COc1cc(S(=O)(=O)NCc2cccnc2)ccc1Br,i
O=C(CSc1nnc(-c2ccncc2)n1-c1ccccc1)Nc1ccc(Br)cc1C(F)(F)F,i
NCCCCCNC(=O)[C@@H]1C[C@@H]2C(=O)NCC(=O)N2[C@@H]1c1cccc(OCCO)c1,+
Cc1ccc(-c2nn(CC(=O)NCCN3CCOCC3)c(=O)c3ccccc23)cc1,i
C[C@H](CO)N1C[C@H](C)[C@@H](CN(C)CC2CCCCC2)OCc2cn(nn2)CCCC1=O,+
COc1ccccc1-n1c(SCC(=O)c2ccc(Cl)cc2)nc2ccccc2c1=O,i
COc1ccc(NC(=O)CNC(=O)c2ccc(OC)c(OC)c2)cc1Cl,i
C[C@@H]1CN([C@@H](C)CO)C(=O)c2cc(NS(C)(=O)=O)ccc2O[C@@H](C)CCCCO[C@H]1CN(C)S(=O)(=O)c1cccs1,+
CCn1c(SCC(=O)Nc2cccc(OC)c2)nnc1-c1ccncc1,i
